Data reported in PubChem BioAssay AID1053144 (Broad Institute, 2014).
Among all 3,400 compounds or so, about 160 (4.7%) were called active.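 How the source made its calls: active means fitted curve reaches 30% activation at a concentration no higher than the top valid tested dose, luminescence rising; inconclusive means no clear call, values can overlap the other calls; inactive means signal moving opposite to the expected increase, plus the rest.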 These entries were drawn from the full list. Potency and affinity values are given separately.

Assay: Wnt/beta-catenin signaling activators, dose response, cell-based, iPS-derived NPC, luciferase, Wnt3a, cherry-pick (AID 1053144);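 further: Wnt3a stimulus is conditioned medium from Wnt3a-transfected mouse L cells at 5% in well; 0% = neutral control wells and 100% = CHIR-99021 positive control wells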
Settings: NPC TCF/LEF luciferase reporter, Wnt3a EC25, 24 h; series mostly up to 26 µM; activation: at the top concentration

activation, inactive:
COc1ccc(-c2nc3c4ccccc4[nH]c(=O)n3n2)cc1 8.52%
O=C(Nc1nccs1)c1sc2cc(Cl)ccc2c1Cl 0.675%
O=C(NCC(=O)N1CCCCC1)c1sc2ccccc2c1Cl 12.8%
C/C(=C\c1ccccc1)C(=O)NCc1ccco1 8.95%
O=C(NN1C(=O)C2C3c4ccccc4C(c4ccccc43)[C@@H]2C1=O)c1ccccc1 (some centres undefined) 1.36%
CCOC(=O)c1cccc(COC(=O)c2cccc(-c3nnc(-c4ccccc4)o3)c2)c1 0.153%
CN(CC(=O)Nc1ccc(F)cc1)C(=O)COC(=O)c1cccc(N(C)C)c1 9.3%
COc1ccc(/C=C2\CCC(C3CCCC3)C2=O)cc1OC (centres undefined) 3.68%
Cc1cc(C)n(-c2nc3ccccc3s2)n1 4.91%
CN(C)c1ccc(-c2ccc3c(=O)c4ccccc4n(C)c3c2)cn1 4.76%
O=C(COn1nnc2ccccc21)NCC1CCCCC1 9.79%
O=C(NNS(=O)(=O)c1ccccc1)C1CCN(S(=O)(=O)c2ccccc2)CC1 1.1%
O=C(Nc1ccccc1)c1cc2ccccc2o1 11.2%
O=C(c1ccc(F)cc1)c1cc2ccccc2o1 10.6%
COc1ccc(/C=C2/CCc3ccccc3C2=O)cc1OC 4.77%
Cc1ccc(/C=C/C(=O)c2nc3ccccc3[nH]2)cc1 21.5%
O=C(/C(=C/c1ccc(Cl)cc1)c1nc2ccccc2[nH]1)c1ccccc1 -5.94%
Nc1c(C(=O)Nc2ccc(Cl)cc2)oc2ccccc12 9.62%
O=C(/C=C/c1ccco1)Nc1ccccc1C(=O)O 13.5%
CCOc1ccc(CCNC(=O)COc2cc(=O)n(C)c3ccccc23)cc1OCC 17.3%
CCc1nnc(NC(=O)/C=C/c2ccco2)s1 10%
CCOc1ccc(CCNC(=O)COC(=O)c2cccc(N(C)C)c2)cc1OCC 18.4%
CC(C)(C)c1ccc(/C=C/C(=O)Nc2cccnc2)cc1 14.5%
Cc1cc(C(=O)COC(=O)c2ccc(O)cc2)c(C)n1CC(F)(F)F 19.3%
C(=C\c1cc(/C=C/c2ccccc2)ncn1)/c1ccccc1 8.61%
COc1ccc(C(=O)/C=C/c2ccccc2C(F)(F)F)cc1 17%
CCCCOC(=O)Nc1ccc(N2CCCCC2)cc1 10.5%
COC(=O)c1ccc(NC(=O)Cc2ccccc2)cc1 7.35%
COc1ccc(/C=C(/NC(=O)c2ccccc2Cl)C(=O)O)cc1 0.835%
Cc1nc(Nc2ccccc2)sc1C(=O)c1ccccc1 7.59%
O=C(O)Cc1sc(Nc2ccccc2)nc1-c1cccs1 11.4%
O=C(Nc1ccc(Cl)cc1)Nc1ccccc1C(=O)NCc1ccco1 21.4%
Cc1ccsc1C(=O)OCc1cc(=O)n2ccsc2n1 15.6%
COC(=O)CNc1c(-c2ccccn2)nc2ccc(Br)cn12 4.47%
COC(=O)c1ccc(NC(=O)c2cccc(OC)c2)cc1 11%
COc1ccc(NC(=O)c2cccc(OS(=O)(=O)N(C)C)c2)cc1 9.03%
O=C(/C=C\c1ccco1)Oc1cccc2cccnc12 -5.59%
C(=N\Nc1nccc(-c2cccnc2)n1)/c1ccccc1 8.07%
CC(C)(C)c1cc(C(=O)NNC(=O)c2ccc(C(F)(F)F)cc2)no1 1.66%
COc1ccc(/C=C/C(=O)c2ccccn2)cc1 14.1%
CN(C)c1ccc(/C=C/c2ccncc2)cc1 5.29%
COc1c(OC(C)=O)ccc(/C=C/c2ccc3cccc(OC)c3n2)c1[N+](=O)[O-] -1.16%
CC(=O)Nc1ccc(-c2ccnc3c2CC(C)(C(=O)NC(C)C)O3)cc1 (centres undefined) 0.429%
Cc1ccc(NC(=O)CSc2nccn2Cc2ccco2)c(C)c1 6.3%
CCC(=O)NCCc1nc2cc(NC(=O)c3ccc(Cl)cc3)ccc2n1C 5.88%
Cn1c(CCNC(=O)c2ccco2)nc2cc(NC(=O)c3ccccc3)ccc21 17.2%
Clc1ccccc1Nc1nc(-c2cccnc2)cs1 9.94%
Nc1ccccc1-n1cccc1 20%
Cc1ccc(S(=O)(=O)N2CCCC(C(=O)Nc3ccc(NC(=O)c4ccccn4)cc3)C2)cc1 (centres undefined) 0.501%
Oc1ccc(-c2csc(Nc3ncccn3)n2)c(O)c1 14.6%
Clc1ccc(-c2nc3n(n2)Cc2ccccc2-3)cc1 1.17%
COc1ccc(-c2nc3n(c2C)Cc2ccccc2-3)cc1 12.4%
Cn1c(-c2ccc(F)c(F)c2)cc2onc(-c3ccccc3)c2c1=O 5.39%
NC(=O)C1CCN(C(=O)c2cc3c(s2)CCCCC3)CC1 2.7%
O=C(Nc1nc(-c2nc3ccccc3s2)cs1)C1CC1 17%
O=C(Nc1nc(-c2ccc3c(c2)OCCO3)cs1)C1CCCC1 16.9%
CC(C)(C)c1ccc(NC(=O)c2ccccc2)c([N+](=O)[O-])c1 3.96%
O=C(Nc1ccc2c(c1)OCO2)Nc1ccccn1 13.8%
Cc1ccc(CNC(=O)c2ccc(Cn3cc(-c4ccc(C)cc4)nc3-c3ccncc3)cc2)cc1 8.59%
Clc1ccc(-c2cc(-c3ccccc3)on2)cc1 10.5%
Nc1nc(-c2cc(-c3ccccc3)no2)cs1 9.23%
Cc1ccc(OCC(=O)Nc2ccccc2F)cc1 12.7%
COc1cccc(OCC(=O)Nc2ccccc2C(N)=O)c1 8.69%
Cc1cc(C)c(C#N)c(N2CCSCC2)n1 2.58%
O=C(Nc1ccccc1F)c1ccc2c(c1)OCO2 12.6%
O=C(Nc1cccnc1)c1ccc(Oc2ccccc2)cc1 9.21%
O=C(Nc1ncccc1O)c1ccc2ccccc2c1 8.12%
NC(=O)c1ccccc1NC(=O)c1ccc2c(c1)OCO2 16.1%
O=C(Nc1ccc(Cl)cc1Cl)c1ccc2c(c1)OCCO2 2.85%
Cc1nc(NC(=O)c2ccc3c(c2)OCCO3)ccc1Br 7.19%
COCCn1c(C)cc(C(=O)CSc2nc3ccccc3c(=O)n2Cc2ccco2)c1C 18.6%
Nc1cc([N+](=O)[O-])ccc1OCc1ccccc1 8.87%
O=C(Nc1cc2c(cc1Br)OCCCO2)c1ccccc1 7.2%
C/C(=C\c1ccccc1)C(=O)NCCc1ccccc1 15.1%
CN(CCO)C(=O)c1ccc(-c2nn(C)c(=O)c3ccccc23)cc1 9.07%
O=C(Nc1cccc(F)c1)Nc1ccc2c(c1)CCC2 6.92%
O=C(Nc1ccc2c(c1)CCC2)c1cccs1 4.74%
O=C(CCNC(=O)c1ccc(Cl)cc1)NC1CCCCCC1 10.6%
CCOc1cc(/C=N/NC(=O)CSc2nnc(C)s2)ccc1OCc1ccccc1Cl -1.65%
O=c1oc(CCO)cc2ccc(-c3ccc4[nH]ccc4c3)cc12 13.7%
O=c1c2ccccc2oc2cc(-c3ccc4cc[nH]c4c3)ccc12 7.52%
CC1CCc2c(sc(/N=C/c3ccco3)c2C(N)=O)C1 (centres undefined) 5.79%
Fc1ccc2cc(-c3ccccc3F)ncc2c1 11.3%
Cc1cc(NC(=O)c2ccc(OCC3CCCO3)cc2)ccc1Br (centres undefined) 11.3%
O=C(CSc1nc2ccccc2c(=O)n1NC(=O)c1ccccc1)c1ccc(Cl)cc1 6.68%
O=c1c2ccccc2nc2c3ccccc3c(NCc3ccccn3)nn12 6.04%
Cn1cccc1C(=O)OCC(=O)Nc1ccc2c(c1)OCCO2 2.19%
Cc1ccccc1Cn1nnc(C(=O)Nc2ccc3c(c2)OCCO3)c1N 18%
Fc1ccccc1-c1nc2ccccc2[nH]1 7.36%
CCOC(=O)c1sc(=NC(=O)c2ccc(C)cc2)n(C)c1C 5.95%
CCOC(=O)c1sc(=NC(=O)c2ccccc2)n(C)c1C 12.3%
NC(=O)c1cc(Cl)ccc1OCC(=O)Nc1ccc2c(c1)OCO2 15.9%
Oc1ccccc1/C=N/Nc1cccc2cccnc12 11%
O=C(O)c1ccc(N/N=C/c2cccc3cccnc23)cc1 7.3%
Cc1ccc(C(=O)Nc2cccc(C(=O)N3CCOCC3)c2)cc1 13.5%
Cn1cccc1C(=O)OCC(=O)N1CCc2ccccc21 13.9%
COC(=O)N=Nc1c(O)[nH]c2ccc(Br)cc12 13%
O=C(N=Nc1c(O)[nH]c2ccc(Br)cc12)c1ccco1 8.44%
O=C1CCN(Cc2ccccc2)C=C1c1ccc2ccccc2c1 9.52%
CC(C)=CC(=O)Nc1ccc(Cl)cc1 11.1%
O=C(NCCc1cccc(Cl)c1)c1ccc2c(c1)OCO2 1.66%
Cc1ccc(-n2nc3ccc(NC(=O)/C=C/c4ccco4)cc3n2)cc1 7.6%
O=C(/C=C/c1ccco1)Nc1cccnc1 3.46%
COc1cccc(NC(=O)/C=C/c2ccco2)c1 15.9%
O=C(/C=C/c1ccco1)Nc1cccnc1Cl 14.5%
COc1cccc(-c2cc(C(=O)N3CCCCCC3)no2)c1 3.16%
COc1ccc(-c2cc3nc4n(c(=O)c3s2)CCCCC4)cc1 3.29%
O=C(COc1ccc(F)cc1Cl)NC1CCCCCC1 6.97%
COc1ccc2c(c1)-c1nc(NC(=O)c3ccco3)sc1CC2 13%
N/C(=N\OC(=O)c1ccco1)c1cccnc1 1.97%
COc1ccc(C(=O)O/N=C(\N)c2ccc(Br)cc2)cc1 14.7%
COc1ccccc1C(=O)O/N=C(\N)c1ccccn1 7.03%
N/C(=N\OC(=O)c1ccco1)c1ccccc1 10.3%
Cc1cccc(C(=O)O/N=C(\N)c2ccc(Cl)cc2)c1 17.3%
COc1ccccc1C(=O)O/N=C(\N)c1ccccc1Cl 9.49%
COc1ccc(-c2cc(-c3ccc(C)cc3)n[nH]2)c(O)c1 3.59%
NS(=O)(=O)c1ccc2nc(NC(=O)Nc3ccccc3F)sc2c1 15.6%
Cc1ccc2[nH]c(-c3cccc(N)c3)cc2c1 10.4%
O=C(/C=C/c1ccc(F)cc1)NCCC1=CCCCC1 5.54%
CC(C)(C)c1ccc(NC(=O)c2ccc(=O)[nH]n2)cc1 6.11%
COc1ccc2cc(-c3ccsc3)ncc2c1 5.78%
O=C1CC(c2ccco2)CC2=C1C=Nc1ccccc1N2 (centres undefined) -0.043%
CC1(C)CC(=O)C2=C(C1)Nc1ccccc1NC2c1ccc2c(c1)OCO2 (centres undefined) 14.2%
O=C(NCCc1cccs1)c1ccc(Cl)c(Cl)c1 10.3%
